# Screening data from PubChem.
# The entries come from a sample that favours hits as a whole.
# RT RNaseH block – inhibitors of HIV-1 reverse transcriptase RNase H | inhibition, % at 10 µM | actives 1.9% (n = 65,000) | RT-RNase H RNA/DNA duplex cleavage, fluorescence; in the data active = inhibition above about 50%
# Starred values were filed as active, the others as inactive.
SMILES,RT RNaseH block
CS(=O)(=O)N(CC(=O)NCc1ccc2c(c1)OCO2)Cc1ccc(Cl)cc1,-11.6
Cc1ccc(-c2nnc3sc(C4COc5ccccc5O4)nn23)cc1 (configuration not stated),-11.8
Brc1ccc(-c2nn3c(-c4ccco4)nnc3s2)o1,7.5
CCOCCCNCC(=O)N1CCN(S(=O)(=O)c2ccc(C)cc2)CC1,6.4
CCOC(=O)N1CCN(C(=O)c2nc3ccccc3s2)CC1,-8.9
CCSc1nnc(NC(=O)c2ccccn2)s1,2.6
CCCOc1ccc(Cc2nc(N)nc(N)n2)cc1,-10.5
Cn1c(=O)n(CCc2ccccc2)c(=O)c2c1nc1n2CCN1c1ccccc1,9.0
CCCCn1c(SCC(=O)NCc2cccs2)nc2c1c(=O)n(C)c(=O)n2C,-2.7
CCCn1c2c(c(O)c(C(=O)Nc3ncccc3C)c1=O)CCCC2,-10.5
CC(C)c1ccc(C2CC(=O)N3CN(Cc4ccco4)CSC3=C2C#N)cc1 (configuration not stated),59.5*
CC1(C)Cc2nc3sc4c(SCC(=O)NCc5ccco5)ncnc4c3cc2CO1,3.1
CC(=O)C1=C(C)NC(SCC(=O)c2ccc(Cl)cc2)=C(C#N)C1c1ccco1 (configuration not stated),-44.6
COc1ccc(C2CC(=O)N3CN(Cc4ccco4)CSC3=C2C#N)cc1 (configuration not stated),19.6
CCOC(=O)C1=C(C)Nc2nc(SCC)[nH]c(=O)c2C1c1ccncc1 (configuration not stated),-14.0
O=C1NCCCc2c1oc1ccc(O)cc21,1.5
Cc1noc(/C=C/c2ccco2)c1S(=O)(=O)N1CCC(C(=O)N2CCc3ccccc3C2)CC1,37.5
CCCC(=O)Nc1ccc(-c2nc3cc(C)c(C)cc3o2)c(O)c1,58.2*
CCOC(=O)c1ccc(NC(=O)N(CC)CC)cc1,-2.0
N#Cc1cc2c(=O)n3ccccc3nc2n(Cc2cccnc2)c1=O,-17.2
COc1nc(-c2ccc(Cl)cc2)ccc1-c1noc(-c2ccco2)n1,50.3*
COc1ccc(C2C(C(C)=O)=C(C)N=c3s/c(=C\c4ccc5c(c4)OCO5)c(=O)n32)c(OC)c1 (configuration not stated),58.0*
CCOc1ccc(-n2c(C)nc3cc(C(=O)NCc4ccco4)ccc32)cc1,-5.0
COc1ccc(CC(=O)Nc2ccc(-c3noc(COc4ccccc4C)n3)cc2)cc1,27.9
COc1ccc(N2CCn3c2nc2c3c(=O)n(CCCc3ccccc3)c(=O)n2C)cc1,60.0*
SMILES,RT RNaseH block
COc1ccccc1N1CCN(C(=O)c2cc(-c3cccc(Cl)c3)on2)CC1,-11.0
N#CC1=C(C2CC2)CC(c2ccccc2)C(C#N)=C1N (configuration not stated),-63.2
CCOc1cc(/C=N/n2cnnc2)ccc1O,-4.5
C[C@H](NC(=O)Nc1ccc2c(c1)OCCO2)C(=O)O,-1.0
O=C(c1ccco1)N1CCN(CC2CC3C=CC2C3)CC1 (configuration not stated),-3.8
CCc1nnc(NC(=O)C2Cc3ccccc3CN2S(=O)(=O)c2cccs2)s1 (configuration not stated),50.5*
COc1ccc(NS(=O)(=O)c2ccc(NS(C)(=O)=O)cc2)cc1,6.4
CCOC(=O)c1c(C)n(C)c2ccc(OC)c(NC(=O)CN3CCN(C(=O)c4ccco4)CC3)c12,8.3
Cc1cc2c(cc(C(=O)OCC(=O)NCc3cccs3)n2C(C)C)o1,-34.6
Cc1sc2nc(SCC(=O)NCc3ccco3)n(C)c(=O)c2c1C,-7.0
CCCNC(=O)NC1C(NC(=O)NCCC)N(C)C(=O)N1C (configuration not stated),-3.3
COc1ccc(-c2nnc(SCC(=O)N3CCCC3)o2)cc1OC,4.4
C=CCNC(=O)c1sc(=S)n(-c2ccc(C(=O)OCC)cc2)c1N,75.8*
O=C1CC(N2CCOCC2)C(=O)N1c1cccc(Cl)c1 (configuration not stated),5.6
COCCCn1c(SCC(=O)NCc2ccco2)nc2sc3c(c2c1=O)CCC3,-3.6
COc1nc2c(C)cccc2cc1-c1noc(-c2ccco2)n1,39.9
CCCCC(=O)NC(Nc1ccc(C)cn1)(C(=O)OCC)C(F)(F)F (configuration not stated),-4.2
COCCN1Cc2cccc(C(=O)Nc3c(C)cccc3C)c2C1=O,58.1*
COc1cc(C)nc(N2CCCC(C(=O)Nc3cccc(Cl)c3Cl)C2)n1 (configuration not stated),27.5
Cc1occc1-c1nnc2sc(-c3ccc(-c4ccc(Cl)cc4)o3)nn12,24.4
CN1CC(=O)N/C1=N\C(=O)Nc1ccc2c(c1)N(C)C(=O)CS2,-2.9
CCc1ccc(N2CCCn3c2nc2c3c(=O)n(CCN3CCOCC3)c(=O)n2C)cc1,0.9
COc1cccc(-c2cc(C(=O)Nc3ccc(OC)c(OC)c3)no2)c1,-2.9
